Shown are actives, neighbours in structure and some others; about 0.44% of the full set was active somewhere.
YopH inh = inhibitors of Yersinia enterocolitica YopH tyrosine phosphatase; fluorescence Ex485/Em525; inhibition, % (no concentration beside the values); hit rate 0.16% among 140,000; AID 898; in the data active = inhibition above about 50%
RmlCD inh mix = inhibitors of RmlC and RmlD coupled enzymes; RmlC/RmlD coupled enzyme inhibition, 384-well mixture HTS; inhibition, % at 5.5 µM; hit rate 0.39% among 110,000; in the data active = inhibition above about 30%, passing the limit was not always enough
* = called active by the depositor.

For COC(=O)c1ccc(/C(O)=C(\C#N)c2nc3ccccc3s2)cc1 the results were YopH inh -30 and RmlCD inh mix 4.
`COc1cc(C2C(C(=O)OC(C)C)=C(C)Nc3[nH]c(=O)[nH]c(=O)c32)ccc1O` (stereo not drawn) gave YopH inh 51* and RmlCD inh mix -11.
For O=C(Nc1sc2c(c1C(=O)O)CCC2)c1ccco1 the results were YopH inh -61 and RmlCD inh mix 15.
For O=C(/C=C/c1ccc(O)cc1)c1ccc(NC2=C(N3CCCCC3)C(=O)c3ccccc3C2=O)cc1 the results were YopH inh 93* and RmlCD inh mix -1.
`CCOC(=O)CN1C(=O)N[C@@H](CCc2ccccc2)[C@H](C(C)=O)[C@H]1C` gave RmlCD inh mix 7.
For O=C1NCCCC2c3c(cc(Br)c(O)c3Br)OC12N1CCOCC1 (stereo not drawn) the results were YopH inh -51 and RmlCD inh mix -5.
Cc1ccn(C(=O)c2cc3cc(Cl)ccc3oc2=O)n1 was read as YopH inh -27 and RmlCD inh mix 1.
`Cc1ccc2nc(N(CCCN(C)C)C(=O)c3sc4ccccc4c3Cl)sc2c1` gave YopH inh -32.
For O=C1C(Nc2cccc(O)c2)=C(N2CCCCC2)C(=O)c2ccccc21 the results were YopH inh 81* and RmlCD inh mix 39.
Screening O=C1CC(c2ccccc2)c2cc(O)ccc2O1 (stereo not drawn) returned YopH inh 70* and RmlCD inh mix -7.
`CC(C)CC(NC(=O)C(COC(C)(C)C)NC(=O)C(Cc1ccc(O)cc1)NC(=O)C(CO)NC(=O)C(Cc1c[nH]c2ccccc12)NC(=O)C(Cc1cnc[nH]1)NC(=O)C1CCC(=O)N1)C(=O)N[C@@H](CCCN=C(N)N)C(=O)N1CCCC1C(=O)NNC(N)=O` (stereo partly drawn) gave RmlCD inh mix -9.
`Cc1[nH]n(-c2ccccc2)c(=O)c1Sc1ccc(Cl)cc1` gave YopH inh -1 and RmlCD inh mix 4.
Screening O=C(/C(=C(\[O-])c1ccccc1)[n+]1ccc2ccccc2c1)c1ccc(Cl)cc1 returned YopH inh 10.
`CC[C@@]1(O)C(=O)OCc2c1cc1n(c2=O)Cc2cc3c(N)cccc3nc2-1` gave RmlCD inh mix 13.
CC(C)=C(C#N)c1nc2ccccc2s1 was read as YopH inh 12 and RmlCD inh mix -15.
For Cc1ccc(C2CC(=O)Oc3cc(O)ccc32)cc1 (stereo not drawn) the results were YopH inh -14 and RmlCD inh mix -45.
For COc1cc(NCCCCCCCN)c2ncccc2c1 the results were YopH inh 52* and RmlCD inh mix -15.
For Cc1c(CN(C)C)c2c(n1C)C(=O)c1ccc(Br)cc1-2 the results were YopH inh 0 and RmlCD inh mix 6.
Screening O=C(c1ccco1)N1CCN(CCCCOc2cccc3ccccc23)CC1 returned YopH inh -12.
For CCOC(=O)c1c2c(n(C)c1C)C(=O)C(=O)c1ccc(Br)cc1-2 the results were YopH inh 88* and RmlCD inh mix 3.
CCOc1ccccc1C(=O)Nc1ccc(-c2nnc(-c3ccc(C)cc3)o2)cc1 was read as YopH inh -11.
`O=C(Cn1c(=O)c(=O)n(Cc2ccccc2)c2ccc(Cl)cc21)Nc1cccc(F)c1` gave YopH inh -18.
Cc1cc(C)c(NC(=O)COc2ccccc2C(=O)Nc2ccc3c(c2)oc2ccccc23)c(C)c1 was read as YopH inh -13 and RmlCD inh mix active.
Screening O=C1NCCCC2c3cc(O)c4ccccc4c3OC12N1CCCCC1 (stereo not drawn) returned YopH inh 75* and RmlCD inh mix 8.
O=C1C(Nc2ccccc2)=C(N2CCCCC2)C(=O)c2ccccc21 was read as YopH inh 98* and RmlCD inh mix -6.
Screening COc1cc(NC(=O)c2ccc3c(c2)OCO3)c2ncccc2c1 returned YopH inh -32 and RmlCD inh mix -17.
Screening CC1=CC(=C(C#N)c2nc3ccccc3s2)C=C(C)N1c1ccc(F)cc1 returned YopH inh 65*.
CCN(CC)c1ccc(/C=N/Nc2ccc(C)cc2)c(O)c1 was read as YopH inh 83*.
COc1ccc(N=CC2=C(Nc3ccc(OC)cc3)c3c(C)nn(-c4ccccn4)c3CC2)cc1 was read as YopH inh 51* and RmlCD inh mix 61*.
For Cc1ccc(CSCCNC(=O)/C=C/c2ccccc2Cl)cc1 the results were YopH inh -32 and RmlCD inh mix 10.
For CCOC(=O)c1c(C)oc2c1c(C=NCc1ccccn1)c(O)c1ccccc12 the results were YopH inh 57*.
For COC(=O)Cc1c(C)c2cc(Cl)c(OC(=O)c3ccco3)cc2oc1=O the results were YopH inh -18.
Cc1ccc(C(C[N+](=O)[O-])c2c(C)[nH]n(-c3ccccc3)c2=O)cc1 (stereo not drawn) was read as YopH inh 83*.
COc1ccc(Cl)cc1N(CC(=O)NC(C)(C)C)S(=O)(=O)c1ccc(C)c([N+](=O)[O-])c1 was read as YopH inh -1.
`O=C(NCCN1CCCCC1)c1ccc(=O)oc1` gave YopH inh -8 and RmlCD inh mix 48*.
Cc1ccc(-n2c(=O)c(C#N)cc3c(=O)n4cccc(C)c4nc32)cc1 was read as YopH inh -21 and RmlCD inh mix inactive.
`CC(=O)NC1=C(N(C)C2CCS(=O)(=O)C2)C(=O)c2ccccc2C1=O` (stereo not drawn) gave YopH inh 74*.
For CCN(CC)CC(C)CNC(=O)CN1C(=O)CSc2ccc(S(=O)(=O)N3CCOCC3)cc21 (stereo not drawn) the results were YopH inh -33.
For O=S(=O)(Nc1ccc(N2CCCCC2)cc1)c1ccc(F)c(F)c1 the results were YopH inh -25.
Screening Cc1cccn2c(=O)c(C=Nc3ccccc3)c(NCCO)nc12 returned YopH inh -46 and RmlCD inh mix 37*.
For CC(C)CC(=O)NC(=S)Nc1ccc(NC(=O)c2ccco2)cc1 the results were YopH inh -27.
Screening Cc1cccc(C(=O)/C=C2/c3ccccc3CC(C)(C)N2C)c1 returned YopH inh -15 and RmlCD inh mix 8.
For O=C(Nc1nc2ccccc2s1)c1cc(-c2ccco2)nc2ccccc12 the results were YopH inh 23.
For CC1=C(C(=O)OCC(C)C)C2(O)C(=O)c3ccccc3C2(O)N1 (stereo not drawn) the results were YopH inh 69*.
For O=C1CC2(CCCC2)Oc2ccccc21 the results were RmlCD inh mix -70.
Cc1[nH]n(-c2ccccc2)c(=O)c1C(C[N+](=O)[O-])c1ccc(F)cc1 (stereo not drawn) was read as YopH inh -4.
`CN1C(=O)c2ccc(N(C)C)cc2C1=O` gave YopH inh 14 and RmlCD inh mix -3.
CCOc1ccccc1-c1nc2c(s1)CCc1onc(-c3ccc(OC)cc3)c1-2 was read as RmlCD inh mix -12.
For CCOC(=O)Cn1nc(-c2ccccc2)nc1-c1ccccc1 the results were YopH inh -9 and RmlCD inh mix 10.
`O=C(O)c1cc2c(s1)-c1ccccc1OC2` gave YopH inh -35 and RmlCD inh mix inconclusive.

Assay outcomes: PubChem, several laboratories
